Data from PubChem BioAssay (NCI).
The panel holds about 79,000 compounds, 15% with a hit somewhere; the sample as a whole holds those more often. Values without a mark were called inactive. Activity calls are given as the source filed them. Rule as the data show it: active = growth inhibition above about 70%; inactive = the rest.

Key:
[1] = NCI Yeast Anticancer Drug Screen. Data for the rad50 strain (AID 155);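 also: 0% = growth of vehicle-only cultures of the same strain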; details: S. cerevisiae rad50 strain growth inhibition; at 50.0 µM; active compounds read high
Summary of the method: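 Relative growth inhibition (compound vs vehicle) was measured in yeast with a defined repair-gene alteration.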

[2] = NCI Yeast Anticancer Drug Screen. Data for the mec2-1 strain (AID 157); details: S. cerevisiae mec2-1 strain, at 50.0 µM, active compounds read high
Summary of the method: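 Yeast mec2-1 mutant treated with compound. Readout: growth inhibition vs vehicle controls.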

[3] = NCI Yeast Anticancer Drug Screen. Data for the sgs1 mgt1 strain (AID 161);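 also: 0% = growth of cultures given vehicle only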; details: S. cerevisiae sgs1 mgt1 strain, at 50.0 µM, active compounds read high
Summary of the method: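 Inhibition of yeast growth, normalised to vehicle-treated controls, is reported for a strain bearing genetic alterations in DNA damage repair.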

[4] = NCI Yeast Anticancer Drug Screen. Data for the cln2 rad14 strain (AID 165);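 also: 0% = growth equal to vehicle treated cultures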; details: S. cerevisiae cln2 rad14 strain, at 50.0 µM, active compounds read high
Summary of the method: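 cln2 rad14 yeast strain; compound exposure; growth inhibition read vs vehicle controls.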

[5] = NCI Yeast Anticancer Drug Screen. Data for the bub3 strain (AID 167); details: S. cerevisiae bub3 mutant strain, at 50.0 µM, active compounds read high
Summary of the method: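 Screening used yeast with an engineered genetic alteration affecting cell cycle control. Compound-exposed cultures were compared with vehicle cultures, and reduced growth was taken as inhibition.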

[6] = NCI Yeast Anticancer Drug Screen. Data for the mlh1 rad18 strain (AID 175); details: S. cerevisiae mlh1 rad18 strain growth inhibition; at 50.0 µM; active compounds read high
Summary of the method: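 Yeast w/ defined DNA-repair lesions; compound exposure; growth vs vehicle controls → % inhibition.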

O=c1c(Cc2ccccc2)coc2ccccc12
growth inhibition [1]: 30.6%
growth inhibition [2]: 14.6%
growth inhibition [3]: 21.4%
growth inhibition [4]: -14.2%
growth inhibition [5]: 27.5%
growth inhibition [6]: -1.5%

S=C(NCc1ccc(Cl)cc1Cl)Nc1ccccc1
growth inhibition [1]: 23.1%
growth inhibition [2]: 73% (active)
growth inhibition [3]: 75.8% (active)
growth inhibition [4]: -1.8%
growth inhibition [5]: 64.7%
growth inhibition [6]: 72.5% (active)

CCCCOC(=O)NC(=O)c1cc2cc(I)cc(I)c2oc1=O
growth inhibition [1]: 3.45%
growth inhibition [2]: 5.8%
growth inhibition [3]: -7.75%
growth inhibition [4]: -50.2%
growth inhibition [5]: -10.6%
growth inhibition [6]: 17.6%

O=S(CCCl)c1ccccc1 (stereo unspecified)
growth inhibition [1]: -8.3%
growth inhibition [2]: -13.2%
growth inhibition [3]: 3.35%
growth inhibition [4]: 10.4%
growth inhibition [5]: -7.05%
growth inhibition [6]: 4.9%

CCOC(=O)c1ccc(OC)cc1
growth inhibition [1]: -12.7%
growth inhibition [2]: -25.4%
growth inhibition [3]: -8.8%
growth inhibition [4]: 2.8%
growth inhibition [5]: -3.55%
growth inhibition [6]: -17.4%

CCN(CC)c1nc(C(N)=O)c([N+](=O)[O-])c(N(CC)CC)n1
growth inhibition [1]: -9.7%
growth inhibition [2]: -3.4%
growth inhibition [3]: 14.1%
growth inhibition [4]: -14.2%
growth inhibition [5]: -17.9%
growth inhibition [6]: -0.5%

O=C(O)c1ccc(C(=O)O)c(C(=O)O)c1.[NH-]C1CCCCC1[NH-].[Pd+2]
growth inhibition [1]: 11.1%
growth inhibition [2]: 5.2%
growth inhibition [3]: 7.9%
growth inhibition [4]: 10.6%
growth inhibition [5]: 3.95%
growth inhibition [6]: 9.65%

CCOC(=O)Nc1cccc(Cl)c1Cl
growth inhibition [1]: -31.1%
growth inhibition [2]: -39.1%
growth inhibition [3]: -22.4%
growth inhibition [4]: 6.75%
growth inhibition [5]: -27.9%
growth inhibition [6]: -8%

Nc1cccc(OCc2nc(N)nc(N)c2-c2ccc(Cl)cc2)c1
growth inhibition [1]: -14%
growth inhibition [2]: -14.4%
growth inhibition [3]: -48.9%
growth inhibition [4]: -6.6%
growth inhibition [5]: -36%
growth inhibition [6]: -20.9%

CC(SC(C)c1ccccc1)c1ccccc1 (stereo unspecified)
growth inhibition [1]: -5.8%
growth inhibition [2]: -16.6%
growth inhibition [3]: -8.65%
growth inhibition [4]: -11.9%
growth inhibition [5]: -8.1%
growth inhibition [6]: 3.65%

N#CC(CC(=O)c1ccccc1)c1ccccc1Cl (stereo unspecified)
growth inhibition [1]: 17.2%
growth inhibition [2]: 24.9%
growth inhibition [3]: 31.3%
growth inhibition [4]: 17.6%
growth inhibition [5]: 40.4%
growth inhibition [6]: 22%

CC(C)N(C(=S)[S-])C(C)C.CC(C)N(C(=S)[S-])C(C)C.[Zn]
growth inhibition [1]: 96.8% (active)
growth inhibition [2]: 96.8% (active)
growth inhibition [3]: 97.8% (active)
growth inhibition [4]: 24.1%
growth inhibition [5]: 59.5%
growth inhibition [6]: 97% (active)

CC(=O)O[C@@H]1C[C@H](C)CC(C)(C)C1
growth inhibition [1]: 3.35%
growth inhibition [2]: 5.75%
growth inhibition [3]: -10.6%
growth inhibition [4]: -3.7%
growth inhibition [5]: 0.4%
growth inhibition [6]: -3.1%

[C-]#[N+]C1(c2ccccc2)C2CC3CC(C2)CC1C3 (stereo unspecified)
growth inhibition [1]: -1.7%
growth inhibition [2]: -7.05%
growth inhibition [3]: -4.35%
growth inhibition [4]: -16.9%
growth inhibition [5]: -4.25%
growth inhibition [6]: 9.35%

COc1cc(NS(=O)(=O)c2ccccc2)c2nc3ccc(Cl)cc3nc2c1
growth inhibition [1]: 3.6%
growth inhibition [2]: -8.4%
growth inhibition [3]: -25.1%
growth inhibition [4]: 3.3%
growth inhibition [5]: -7.25%
growth inhibition [6]: 12.3%

C1CCC(C2CCCC2)CC1
growth inhibition [1]: 7.5%
growth inhibition [2]: -0.35%
growth inhibition [3]: -13%
growth inhibition [4]: -32.6%
growth inhibition [5]: -17.2%
growth inhibition [6]: 4.15%

Cc1sc2nc(N(C)C)oc(=O)c2c1C
growth inhibition [1]: 28.8%
growth inhibition [2]: 51%
growth inhibition [3]: 33.6%
growth inhibition [4]: 1.5%
growth inhibition [5]: 64.4%
growth inhibition [6]: 50.5%

C=C(C)[C@@H]1CC=C(CO)CC1
growth inhibition [1]: 15.7%
growth inhibition [2]: -1.95%
growth inhibition [3]: 0.45%
growth inhibition [4]: 22.1%
growth inhibition [5]: 28.3%
growth inhibition [6]: 8.4%

Cc1cc2c(=O)cc(-c3ccc(C(=O)O)cc3)oc2c(C(N)=O)c1C
growth inhibition [1]: 4.15%
growth inhibition [2]: 14.9%
growth inhibition [3]: 23.6%
growth inhibition [4]: 23.4%
growth inhibition [5]: 11.2%
growth inhibition [6]: 12.9%

CCCCCNC(=O)c1ccc(C)cc1
growth inhibition [1]: 2.5%
growth inhibition [2]: -4.15%
growth inhibition [3]: 1.05%
growth inhibition [4]: -12.6%
growth inhibition [5]: -10.8%
growth inhibition [6]: -70%

N#CC1CC12c1ccccc1C(=O)c1ccccc12 (stereo unspecified)
growth inhibition [1]: -1.9%
growth inhibition [2]: 0.25%
growth inhibition [3]: 0.8%
growth inhibition [4]: -16.1%
growth inhibition [5]: -21.4%
growth inhibition [6]: -4.75%

CCNc1ncnc2sc(SCc3ccccc3)nc12
growth inhibition [1]: -39.3%
growth inhibition [2]: -20.8%
growth inhibition [3]: -12.7%
growth inhibition [4]: -0.6%
growth inhibition [5]: -31.1%
growth inhibition [6]: -37.1%

CCOC(=O)c1c[nH]c(=S)[nH]c1=O
growth inhibition [1]: 9.25%
growth inhibition [2]: -8.4%
growth inhibition [3]: 18.7%
growth inhibition [4]: -15.1%
growth inhibition [5]: -1.2%
growth inhibition [6]: -10.8%

COc1cc(/C=C/c2ccc(/C=C/c3cc(OC)c(OC)c(OC)c3)cc2)cc(OC)c1OC
growth inhibition [1]: 11.2%
growth inhibition [2]: -5.65%
growth inhibition [3]: -29.9%
growth inhibition [4]: 1.8%
growth inhibition [5]: -8.75%
growth inhibition [6]: -9.9%

C=C(C/C(=C/S(C)=O)c1ccccc1)c1ccccc1 (stereo unspecified)
growth inhibition [1]: 43.9%
growth inhibition [2]: 12.3%
growth inhibition [3]: 18.7%
growth inhibition [4]: 29.6%
growth inhibition [5]: 20.9%
growth inhibition [6]: 34.4%

c1cc(CSSCc2ccncc2)ccn1
growth inhibition [1]: -15%
growth inhibition [2]: 3.15%
growth inhibition [3]: -19.1%
growth inhibition [4]: -13.2%
growth inhibition [5]: -27.6%
growth inhibition [6]: 4.75%

CSCCC(NC(=O)OCc1ccccc1)P(=O)(O)c1ccccc1 (stereo unspecified)
growth inhibition [1]: -56%
growth inhibition [2]: -41.1%
growth inhibition [3]: -34%
growth inhibition [4]: 13.2%
growth inhibition [5]: 14.8%
growth inhibition [6]: -11%

O=C(O)C(=O)C(c1ccccc1)c1ccccc1
growth inhibition [1]: -0.4%
growth inhibition [2]: 6.9%
growth inhibition [3]: -21.1%
growth inhibition [4]: -29.1%
growth inhibition [5]: -22.9%
growth inhibition [6]: -5.3%

Cc1ccc(N=Nc2c(N)ccc3ccccc23)cc1
growth inhibition [1]: 90.5% (active)
growth inhibition [2]: 87.2% (active)
growth inhibition [3]: 89.6% (active)
growth inhibition [4]: 84.2% (active)
growth inhibition [5]: 87% (active)
growth inhibition [6]: 86.5% (active)

CNc1ccc(/C=C/c2ccnc3ccccc23)cc1
growth inhibition [1]: 31.2%
growth inhibition [2]: 46.2%
growth inhibition [3]: 68.3%
growth inhibition [4]: 27.6%
growth inhibition [5]: 42.1%
growth inhibition [6]: 49.8%

CCOC(=O)C#Cc1ccc(C#CC(=O)OCC)cc1
growth inhibition [1]: -0.5%
growth inhibition [2]: 19.4%
growth inhibition [3]: 6.45%
growth inhibition [4]: -2.95%
growth inhibition [5]: 1.95%
growth inhibition [6]: 51%

CN1c2ccccc2Sc2cc(/C=C3/SC(=S)NC3=O)ccc21
growth inhibition [1]: 1.95%
growth inhibition [2]: 4.6%
growth inhibition [3]: 3.55%
growth inhibition [4]: -19.8%
growth inhibition [5]: 38.8%
growth inhibition [6]: 0.15%

COc1cc(C)cc(OC)c1/C=C/C(=O)O
growth inhibition [1]: 8.4%
growth inhibition [2]: 11.1%
growth inhibition [3]: -8.6%
growth inhibition [4]: -13.6%
growth inhibition [5]: 1.75%
growth inhibition [6]: 2.25%

O=C(NC(=O)c1c(Cl)nc2sccn12)Nc1ccc(Cl)cc1
growth inhibition [1]: -5.45%
growth inhibition [2]: -14.1%
growth inhibition [3]: -4.65%
growth inhibition [4]: 0.85%
growth inhibition [5]: -0.6%
growth inhibition [6]: -23.9%

C[C@]12CCC3c4ccc(OC(=O)c5ccccc5)cc4CC[C@H]3C1CC[C@@H]2OC(=O)C12OC1CCC2=O (stereo partly specified)
growth inhibition [1]: -5.4%
growth inhibition [2]: -35.5%
growth inhibition [3]: -7.55%
growth inhibition [4]: 1.75%
growth inhibition [5]: -27.9%
growth inhibition [6]: -9.85%

Cc1cc(=O)c2cc(-c3ccccc3)ccc2[nH]1
growth inhibition [1]: -1%
growth inhibition [2]: 4.4%
growth inhibition [3]: -13.4%
growth inhibition [4]: 0.05%
growth inhibition [5]: -1.5%
growth inhibition [6]: 2%

CO/C=C/CCCNCc1ccccc1
growth inhibition [1]: -4.5%
growth inhibition [2]: -27.4%
growth inhibition [3]: 20.6%
growth inhibition [4]: 9.7%
growth inhibition [5]: 6.3%
growth inhibition [6]: 1.2%

CCCCOC(=O)C(C)OC(=O)/C=C\C(=O)OC(C)C(=O)OCCCC (stereo unspecified)
growth inhibition [1]: 7.5%
growth inhibition [2]: -7.5%
growth inhibition [3]: 6.9%
growth inhibition [4]: 4.05%
growth inhibition [5]: 2.4%
growth inhibition [6]: 15.9%

CCOC(=O)c1cc2cc(Br)ccc2[nH]1
growth inhibition [1]: 2%
growth inhibition [2]: -24%
growth inhibition [3]: 8.5%
growth inhibition [4]: 5.9%
growth inhibition [5]: -2.7%
growth inhibition [6]: 20.4%

C=CCOC(=O)NC(CCC(N)=O)C(=O)O (stereo unspecified)
growth inhibition [1]: 19.7%
growth inhibition [2]: 1.1%
growth inhibition [3]: 14.7%
growth inhibition [4]: 9.5%
growth inhibition [5]: -1%
growth inhibition [6]: 16.3%

CCOC(=O)C1(C(C)C)OC2(O)C3CCCN3C(=O)C(C(C)C)N2C1=O (stereo unspecified)
growth inhibition [1]: 8.45%
growth inhibition [2]: 10.5%
growth inhibition [3]: -3%
growth inhibition [4]: 20.3%
growth inhibition [5]: 8.8%
growth inhibition [6]: 17.4%
